What all share (test): DAPPL (digital affinity profiling via proximity ligation, sequencing); 10 mM Tris-HCl pH 7.5, 50 mM NaCl, 1 mM DTT, 4% glycerol, room temperature, 30 min; GST-TFs on glutathione beads, 16-mer random dsDNA library, 0.1% formaldehyde crosslink after washing; high values mean tight binding
In one experiment the target is T1, FEV (Homo sapiens, UniProt Q99581 1-238).
T1 sequence: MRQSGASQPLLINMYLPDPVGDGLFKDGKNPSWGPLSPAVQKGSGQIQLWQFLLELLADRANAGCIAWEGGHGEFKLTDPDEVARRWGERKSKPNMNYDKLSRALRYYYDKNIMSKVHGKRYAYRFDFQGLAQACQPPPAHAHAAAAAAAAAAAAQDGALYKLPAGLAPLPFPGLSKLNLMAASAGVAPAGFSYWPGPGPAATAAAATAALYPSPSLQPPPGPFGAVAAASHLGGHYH
Particulars: protein: recombinant; tags: N-terminal GST; dsDNA, one strand shown. The gist of the method:
(§1)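 After expression in yeast as GST fusions, human transcription factors were bound to glutathione beads, DNA-barcoded and mixed with a tag-only sample. The pools were incubated with 200 nmole of a 16-mer random double-stranded DNA library in Tris/NaCl/DTT/glycerol buffer (30 min, room temperature), washed and crosslinked with 0.1% formaldehyde. Proximity ligation with BsaI/T4 ligase ran for 1 h at 37 °C, before PCR amplification and sequencing on an Illumina NextSeq500. Binding signal is a hexamer's read frequency for a factor divided by its frequency for the tag-only sample.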

In a further experiment the target is ETV5 (Homo sapiens, UniProt P41161 1-510). Particulars: protein: recombinant; tags: N-terminal GST; dsDNA, one strand shown. The gist of the method:
as §1

A further experiment deals with HSF1 (Homo sapiens, UniProt Q00613 1-529). Particulars: protein: recombinant; tags: N-terminal GST; chain copies: 3; dsDNA, one strand shown. The procedure, abridged: as §1
Sequence of HSF1 (Q00613 whole entry): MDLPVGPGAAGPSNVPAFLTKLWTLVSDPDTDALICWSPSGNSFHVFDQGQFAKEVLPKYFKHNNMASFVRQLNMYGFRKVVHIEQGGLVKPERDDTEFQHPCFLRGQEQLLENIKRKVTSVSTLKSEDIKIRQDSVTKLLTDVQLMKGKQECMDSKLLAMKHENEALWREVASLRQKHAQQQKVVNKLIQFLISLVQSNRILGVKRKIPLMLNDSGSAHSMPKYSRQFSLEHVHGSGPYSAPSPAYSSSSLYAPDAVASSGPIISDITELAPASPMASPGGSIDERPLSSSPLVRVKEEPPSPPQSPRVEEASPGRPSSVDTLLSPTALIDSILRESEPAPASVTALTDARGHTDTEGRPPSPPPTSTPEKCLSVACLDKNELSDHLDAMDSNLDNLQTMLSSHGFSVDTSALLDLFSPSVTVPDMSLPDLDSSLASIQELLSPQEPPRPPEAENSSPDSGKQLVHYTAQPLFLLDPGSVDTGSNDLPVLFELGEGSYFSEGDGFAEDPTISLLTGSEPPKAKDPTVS
A further experiment deals with T2, SPIC (Homo sapiens, UniProt Q8N5J4 1-248).
T2 sequence: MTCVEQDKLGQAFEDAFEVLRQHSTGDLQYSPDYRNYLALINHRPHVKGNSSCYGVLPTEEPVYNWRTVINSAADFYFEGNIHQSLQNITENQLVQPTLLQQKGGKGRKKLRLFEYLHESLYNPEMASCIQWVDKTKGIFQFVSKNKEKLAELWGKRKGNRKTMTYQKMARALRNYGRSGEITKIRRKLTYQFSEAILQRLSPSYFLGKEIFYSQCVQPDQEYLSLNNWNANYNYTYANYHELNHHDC
Particulars: protein: recombinant; tags: N-terminal GST; dsDNA, one strand shown. The procedure, abridged:
as §1

For the next experiment, the target named is ELF4 (Homo sapiens, UniProt Q99607 1-663). Particulars: protein: recombinant; tags: N-terminal GST; dsDNA, one strand shown. The gist of the method:
as §1

The target of a further experiment is T3, ELK4 (Homo sapiens, UniProt P28324-2 1-405).
T3 sequence: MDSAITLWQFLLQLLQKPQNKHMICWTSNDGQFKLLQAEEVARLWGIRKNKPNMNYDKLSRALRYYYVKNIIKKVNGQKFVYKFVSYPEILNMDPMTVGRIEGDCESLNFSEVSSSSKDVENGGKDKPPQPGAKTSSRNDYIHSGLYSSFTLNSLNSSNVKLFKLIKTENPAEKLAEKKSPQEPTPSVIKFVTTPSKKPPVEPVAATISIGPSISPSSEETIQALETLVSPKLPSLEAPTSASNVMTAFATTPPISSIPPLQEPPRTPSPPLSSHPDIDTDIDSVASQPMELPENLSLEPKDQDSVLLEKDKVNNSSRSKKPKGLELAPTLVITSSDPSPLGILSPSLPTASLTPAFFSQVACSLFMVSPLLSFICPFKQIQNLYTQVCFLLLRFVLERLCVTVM
Particulars: protein: recombinant; tags: N-terminal GST; dsDNA, one strand shown. The gist of the method:
as §1

The target of another experiment is T4, ETV2 (Homo sapiens, UniProt O00321 1-342).
T4 sequence: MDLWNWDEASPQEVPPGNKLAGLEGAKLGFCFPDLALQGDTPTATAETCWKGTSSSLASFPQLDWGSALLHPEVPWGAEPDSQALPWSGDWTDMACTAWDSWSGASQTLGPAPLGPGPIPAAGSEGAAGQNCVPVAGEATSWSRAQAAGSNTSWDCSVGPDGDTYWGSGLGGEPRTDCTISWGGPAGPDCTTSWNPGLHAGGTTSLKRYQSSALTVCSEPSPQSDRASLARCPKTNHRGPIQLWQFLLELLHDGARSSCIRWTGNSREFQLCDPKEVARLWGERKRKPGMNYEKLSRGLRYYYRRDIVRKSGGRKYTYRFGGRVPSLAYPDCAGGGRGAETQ
Conditions: protein: recombinant; tags: N-terminal GST; dsDNA, one strand shown. The gist of the method: as §1

Another experiment deals with T5, ELF3 (Homo sapiens, UniProt P78545 1-371).
T5 sequence: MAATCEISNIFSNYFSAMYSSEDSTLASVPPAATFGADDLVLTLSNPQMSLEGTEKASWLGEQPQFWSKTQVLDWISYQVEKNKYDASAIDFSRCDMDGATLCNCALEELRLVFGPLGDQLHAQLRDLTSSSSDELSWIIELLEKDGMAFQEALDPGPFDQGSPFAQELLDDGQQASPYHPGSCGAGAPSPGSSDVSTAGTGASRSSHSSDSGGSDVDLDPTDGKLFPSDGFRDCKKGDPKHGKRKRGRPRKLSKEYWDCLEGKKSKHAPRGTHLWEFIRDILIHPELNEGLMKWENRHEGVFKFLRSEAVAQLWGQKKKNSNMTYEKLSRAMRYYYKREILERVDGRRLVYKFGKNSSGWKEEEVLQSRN
Conditions: protein: recombinant; tags: N-terminal GST; dsDNA, one strand shown. The gist of the method: as §1

For a further experiment, the target named is CRX (Homo sapiens, UniProt O43186 1-299). Conditions: protein: recombinant; tags: N-terminal GST; dsDNA, one strand shown. The procedure, abridged:
as §1

For a further experiment, the target named is ETV1 (Homo sapiens, UniProt P50549 1-477). Particulars: protein: recombinant; tags: N-terminal GST; dsDNA, one strand shown. The gist of the method: as §1
Sequence of ETV1 (P50549 whole entry): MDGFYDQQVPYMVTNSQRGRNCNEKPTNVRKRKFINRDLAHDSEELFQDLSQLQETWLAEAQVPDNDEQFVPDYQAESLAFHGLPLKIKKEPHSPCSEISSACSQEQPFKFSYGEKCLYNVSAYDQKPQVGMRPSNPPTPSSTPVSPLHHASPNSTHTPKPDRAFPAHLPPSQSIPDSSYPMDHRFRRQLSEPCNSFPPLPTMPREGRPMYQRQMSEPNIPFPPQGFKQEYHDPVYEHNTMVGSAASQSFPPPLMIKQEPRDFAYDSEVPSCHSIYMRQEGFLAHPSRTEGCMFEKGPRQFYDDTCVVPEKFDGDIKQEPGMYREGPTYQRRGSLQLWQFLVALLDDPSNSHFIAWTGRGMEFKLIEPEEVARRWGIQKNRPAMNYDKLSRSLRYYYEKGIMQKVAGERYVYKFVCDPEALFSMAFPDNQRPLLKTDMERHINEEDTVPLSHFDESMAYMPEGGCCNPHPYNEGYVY
The target of a further experiment is T6, ERF (Homo sapiens, UniProt P50548 1-548).
T6 sequence: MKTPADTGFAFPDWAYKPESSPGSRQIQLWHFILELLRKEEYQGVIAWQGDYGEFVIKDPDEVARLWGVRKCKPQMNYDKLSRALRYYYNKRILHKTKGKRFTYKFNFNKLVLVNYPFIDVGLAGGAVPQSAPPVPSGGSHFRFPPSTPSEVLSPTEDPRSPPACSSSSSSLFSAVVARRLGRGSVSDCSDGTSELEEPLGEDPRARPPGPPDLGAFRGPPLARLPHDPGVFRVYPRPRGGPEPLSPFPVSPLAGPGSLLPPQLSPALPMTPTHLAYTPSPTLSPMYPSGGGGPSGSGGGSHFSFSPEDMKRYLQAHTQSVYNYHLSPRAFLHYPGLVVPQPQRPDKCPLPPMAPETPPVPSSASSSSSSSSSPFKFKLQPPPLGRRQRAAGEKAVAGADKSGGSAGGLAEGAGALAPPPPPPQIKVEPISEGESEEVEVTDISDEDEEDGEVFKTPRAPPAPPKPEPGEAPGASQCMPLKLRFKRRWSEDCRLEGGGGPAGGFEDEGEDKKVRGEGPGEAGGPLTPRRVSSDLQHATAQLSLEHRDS
Conditions: protein: recombinant; tags: N-terminal GST; dsDNA, one strand shown. The gist of the method: as §1

In the next experiment the target is T7, ETV3L (Homo sapiens, UniProt Q6ZN32 1-361).
T7 sequence: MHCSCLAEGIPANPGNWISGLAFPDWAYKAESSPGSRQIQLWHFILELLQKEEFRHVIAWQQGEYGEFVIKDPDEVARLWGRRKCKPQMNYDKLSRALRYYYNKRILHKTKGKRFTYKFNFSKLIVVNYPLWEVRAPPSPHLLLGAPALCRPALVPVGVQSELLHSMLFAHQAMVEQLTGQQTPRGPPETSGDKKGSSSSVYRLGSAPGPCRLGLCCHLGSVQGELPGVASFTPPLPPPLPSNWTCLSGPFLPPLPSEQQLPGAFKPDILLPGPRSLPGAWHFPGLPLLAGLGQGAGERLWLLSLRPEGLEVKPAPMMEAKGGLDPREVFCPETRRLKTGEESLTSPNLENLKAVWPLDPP
Particulars: protein: recombinant; tags: N-terminal GST; dsDNA, one strand shown. The gist of the method: as §1

The target of another experiment is T8, ETS2 (Homo sapiens, UniProt P15036 1-469).
T8 sequence: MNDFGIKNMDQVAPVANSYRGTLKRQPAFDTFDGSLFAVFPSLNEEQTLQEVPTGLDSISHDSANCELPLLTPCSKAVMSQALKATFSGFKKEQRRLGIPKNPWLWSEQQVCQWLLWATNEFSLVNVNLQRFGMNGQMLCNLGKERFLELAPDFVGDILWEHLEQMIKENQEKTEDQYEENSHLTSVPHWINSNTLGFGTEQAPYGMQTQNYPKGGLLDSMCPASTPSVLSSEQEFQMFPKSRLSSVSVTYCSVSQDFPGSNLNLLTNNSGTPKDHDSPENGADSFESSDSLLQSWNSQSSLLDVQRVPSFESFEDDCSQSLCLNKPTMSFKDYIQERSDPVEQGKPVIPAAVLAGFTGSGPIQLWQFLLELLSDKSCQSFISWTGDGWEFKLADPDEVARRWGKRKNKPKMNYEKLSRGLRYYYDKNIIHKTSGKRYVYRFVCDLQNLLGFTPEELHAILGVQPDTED
Particulars: protein: recombinant; tags: N-terminal GST; dsDNA, one strand shown. The gist of the method:
as §1

The target of a further experiment is T9, SPDEF (Homo sapiens, UniProt O95238 1-335).
T9 sequence: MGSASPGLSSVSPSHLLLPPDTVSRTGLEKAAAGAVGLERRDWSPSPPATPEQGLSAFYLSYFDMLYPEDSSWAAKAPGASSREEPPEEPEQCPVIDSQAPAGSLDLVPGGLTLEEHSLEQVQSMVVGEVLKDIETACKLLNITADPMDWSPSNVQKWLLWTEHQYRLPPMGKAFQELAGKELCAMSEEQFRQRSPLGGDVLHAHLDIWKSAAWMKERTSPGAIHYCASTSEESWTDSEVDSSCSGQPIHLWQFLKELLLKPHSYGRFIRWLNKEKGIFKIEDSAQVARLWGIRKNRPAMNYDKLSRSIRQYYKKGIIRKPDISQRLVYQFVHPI
Particulars: protein: recombinant; tags: N-terminal GST; dsDNA, one strand shown. The procedure, abridged:
as §1

Another experiment concerns the target T10, ETV7 (Homo sapiens, UniProt Q9Y603 1-341).
T10 sequence: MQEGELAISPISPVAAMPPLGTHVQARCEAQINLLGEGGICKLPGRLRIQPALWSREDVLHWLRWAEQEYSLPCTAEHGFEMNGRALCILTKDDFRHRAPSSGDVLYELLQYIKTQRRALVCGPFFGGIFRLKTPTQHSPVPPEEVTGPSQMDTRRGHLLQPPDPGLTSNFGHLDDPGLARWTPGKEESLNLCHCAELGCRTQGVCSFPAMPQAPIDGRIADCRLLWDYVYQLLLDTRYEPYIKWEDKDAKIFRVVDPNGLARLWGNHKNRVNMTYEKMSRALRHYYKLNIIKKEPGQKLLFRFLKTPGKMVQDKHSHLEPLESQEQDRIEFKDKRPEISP
Conditions: protein: recombinant; tags: N-terminal GST; dsDNA, one strand shown. The gist of the method:
as §1

The next experiment has as its target T11, ELF5 (Homo sapiens, UniProt Q9UKW6-2 1-255).
T11 sequence: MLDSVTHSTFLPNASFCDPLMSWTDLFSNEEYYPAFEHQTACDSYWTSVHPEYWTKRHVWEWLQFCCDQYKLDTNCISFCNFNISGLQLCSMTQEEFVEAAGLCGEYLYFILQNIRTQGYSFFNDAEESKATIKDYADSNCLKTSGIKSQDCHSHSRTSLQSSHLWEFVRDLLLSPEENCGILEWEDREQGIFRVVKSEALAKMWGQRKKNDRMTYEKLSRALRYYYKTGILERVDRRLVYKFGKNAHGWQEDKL
Conditions: protein: recombinant; tags: N-terminal GST; dsDNA, one strand shown. The procedure, abridged:
as §1

For another experiment, the target named is T12, ETV3 (Homo sapiens, UniProt P41162-2 1-143).
T12 sequence: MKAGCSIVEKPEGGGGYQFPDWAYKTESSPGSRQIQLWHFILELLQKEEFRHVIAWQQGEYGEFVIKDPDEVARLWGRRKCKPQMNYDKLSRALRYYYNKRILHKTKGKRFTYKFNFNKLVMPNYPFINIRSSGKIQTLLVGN
Conditions: protein: recombinant; tags: N-terminal GST; dsDNA, one strand shown. The procedure, abridged:
as §1

In a further experiment the target is ETV6 (Homo sapiens, UniProt P41212 1-452). Conditions: protein: recombinant; tags: N-terminal GST; dsDNA, one strand shown. The gist of the method: as §1
Sequence of ETV6 (P41212 whole entry): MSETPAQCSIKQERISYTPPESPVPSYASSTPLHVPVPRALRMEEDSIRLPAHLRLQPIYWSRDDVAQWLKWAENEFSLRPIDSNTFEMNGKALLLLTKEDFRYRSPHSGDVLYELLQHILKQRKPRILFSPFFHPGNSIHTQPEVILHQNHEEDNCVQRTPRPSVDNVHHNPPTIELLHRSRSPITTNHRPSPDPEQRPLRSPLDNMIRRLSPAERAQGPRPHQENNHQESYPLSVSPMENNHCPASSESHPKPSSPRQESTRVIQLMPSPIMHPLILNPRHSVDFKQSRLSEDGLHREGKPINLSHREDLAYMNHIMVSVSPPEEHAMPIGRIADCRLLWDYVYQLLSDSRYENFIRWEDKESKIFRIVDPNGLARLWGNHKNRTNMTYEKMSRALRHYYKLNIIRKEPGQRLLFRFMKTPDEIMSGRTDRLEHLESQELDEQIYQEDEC

Sequence of CRX (O43186 whole entry): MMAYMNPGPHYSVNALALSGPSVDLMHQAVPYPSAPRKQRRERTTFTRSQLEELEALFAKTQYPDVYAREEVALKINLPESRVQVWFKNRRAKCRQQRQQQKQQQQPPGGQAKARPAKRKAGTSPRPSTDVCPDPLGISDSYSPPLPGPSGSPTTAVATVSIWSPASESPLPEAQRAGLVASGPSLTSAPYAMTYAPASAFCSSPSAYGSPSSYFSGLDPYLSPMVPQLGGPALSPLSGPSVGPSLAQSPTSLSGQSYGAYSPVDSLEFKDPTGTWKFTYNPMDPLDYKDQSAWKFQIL
Sequence of ETV5 (P41161 whole entry): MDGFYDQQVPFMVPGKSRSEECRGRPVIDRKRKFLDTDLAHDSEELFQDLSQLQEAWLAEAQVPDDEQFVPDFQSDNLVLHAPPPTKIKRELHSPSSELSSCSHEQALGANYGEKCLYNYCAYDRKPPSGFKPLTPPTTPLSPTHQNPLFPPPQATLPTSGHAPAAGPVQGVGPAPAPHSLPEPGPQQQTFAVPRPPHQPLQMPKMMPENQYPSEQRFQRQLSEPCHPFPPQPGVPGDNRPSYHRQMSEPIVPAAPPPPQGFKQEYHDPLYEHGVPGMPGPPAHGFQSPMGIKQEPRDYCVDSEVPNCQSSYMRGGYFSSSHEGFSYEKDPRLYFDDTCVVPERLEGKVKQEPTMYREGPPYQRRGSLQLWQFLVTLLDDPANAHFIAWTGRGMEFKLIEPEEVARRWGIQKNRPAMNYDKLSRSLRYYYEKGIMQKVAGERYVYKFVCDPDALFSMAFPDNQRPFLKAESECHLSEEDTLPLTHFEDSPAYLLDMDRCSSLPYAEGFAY
Sequence of ELF4 (Q99607 whole entry): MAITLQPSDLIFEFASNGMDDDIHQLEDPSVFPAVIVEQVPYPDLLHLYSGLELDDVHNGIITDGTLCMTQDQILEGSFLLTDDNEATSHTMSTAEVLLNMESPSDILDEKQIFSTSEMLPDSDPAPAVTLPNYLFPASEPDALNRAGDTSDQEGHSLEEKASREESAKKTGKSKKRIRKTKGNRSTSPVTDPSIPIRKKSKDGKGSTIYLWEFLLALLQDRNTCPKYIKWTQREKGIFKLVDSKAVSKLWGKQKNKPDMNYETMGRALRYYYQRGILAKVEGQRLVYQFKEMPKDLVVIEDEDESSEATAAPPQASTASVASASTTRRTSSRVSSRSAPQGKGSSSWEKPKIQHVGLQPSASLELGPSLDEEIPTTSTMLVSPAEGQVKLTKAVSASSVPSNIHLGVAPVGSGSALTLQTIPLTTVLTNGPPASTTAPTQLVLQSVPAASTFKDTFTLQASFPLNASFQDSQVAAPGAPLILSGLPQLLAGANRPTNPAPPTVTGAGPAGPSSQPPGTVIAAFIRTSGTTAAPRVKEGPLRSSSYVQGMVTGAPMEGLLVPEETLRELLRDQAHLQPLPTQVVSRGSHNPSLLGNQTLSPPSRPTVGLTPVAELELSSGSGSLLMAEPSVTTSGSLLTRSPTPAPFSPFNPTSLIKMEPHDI

As to TAATTG, the binding signal in the experiment with FEV was 1.32 fold enrichment (6-mer frequency, TF over GST control); with ETV5, 1.4 fold enrichment (6-mer frequency, TF over GST control); in the experiment with HSF1, 1.42 fold enrichment (6-mer frequency, TF over GST control); with SPIC, 1.31 fold enrichment (6-mer frequency, TF over GST control); in the experiment with ELF4 it was 1.36 fold enrichment (6-mer frequency, TF over GST control); with ELK4, 1.35 fold enrichment (6-mer frequency, TF over GST control). Besides, the binding signal in the experiment with ETV2 is 1.44 fold enrichment (6-mer frequency, TF over GST control); with ELF3, 1.49 fold enrichment (6-mer frequency, TF over GST control); with CRX, 1.82 fold enrichment (6-mer frequency, TF over GST control); with ETV1 it was 1.35 fold enrichment (6-mer frequency, TF over GST control); with ERF, 1.35 fold enrichment (6-mer frequency, TF over GST control); with ETV3L it was 1.37 fold enrichment (6-mer frequency, TF over GST control). Further, the binding signal with ETS2 was 1.42 fold enrichment (6-mer frequency, TF over GST control); with SPDEF, 1.22 fold enrichment (6-mer frequency, TF over GST control); in the experiment with ETV7, 1.44 fold enrichment (6-mer frequency, TF over GST control); with ELF5, 1.37 fold enrichment (6-mer frequency, TF over GST control); in the experiment with ETV3 it was 1.34 fold enrichment (6-mer frequency, TF over GST control); in the experiment with ETV6 it was 1.42 fold enrichment (6-mer frequency, TF over GST control).

The values above are taken from publication PMC7862700, “An all-to-all approach to the identification of sequence-specific readers for epigenetic DNA modifications on cytosine”.
